From PubChem BioAssay AID896 (National Center for Advancing Translational Sciences (NCATS), 2007) come the findings set out here.

The list shows a part of the results. Inconclusive results are not listed.

The experiment in a line: Confirmation Concentration-Response Assay for Allosteric/Competitive Inhibitors of Caspase-1. To be noted: purified caspase-1, fluorogenic substrate cleavage; compound fluorescence baseline read; at 57.5 µM. An excerpt:
NIH Molecular Libraries Screening Centers Network [MLSCN]
NIH Chemical Genomics Center [NCGC]
PI Name: Dr. James Wells,
Dr. Enrique Perez-Paya, Dr.Janice Williams, Dr. Dennis Wolan, a person
The caspases (Cysteine Aspartyl Protease) comprise a related family of 14 dimeric proteases that are critical mediators of apoptosis (programmed cell death) and inflammation. The caspases represent an important class of drug targets for stroke, ischemia, cancer and inflammatory diseases. […] One goal of this project was to identify compounds that act as allosteric inhibitors via stabilizing the procaspase form of the enzyme. […]
The biochemical assay was configured using purified caspase 1 at a high enzyme concentration to promote formation of the homodimers and thus facilitate the identification of allosteric inhibitors. […] After initiation of the assay with substrate the plates were rapidly read using an automated robotic system (Kalypsys, Inc.) to maintain consistent timing. […] Product formation was also measured after 1 hour. […]
Caspase 1 was prepared in buffer (50 mM HEPES pH 7.5, 50 mM KCl, 200 mM NaCl, 10 mM DTT, 0.1% CHAPS) at a concentration of 66.6 nM and 3 uL was dispensed to all wells using black solid Kalypsys 1536-well plates. […] The plates were then exposed using 405 nm excitation/520 nm emission filters for 4 sec and read at 20 sec intervals for 3 min. […]
As to `Cc1nc2c(C(=O)NCc3ccc4c(c3)OCO4)c[nH]n2c(=O)c1Cc1ccccc1F`, the baseline fluorescence was -1.24%.
